Results: the supplement of paper PMC8728848
Only a selection was taken, and the strongest signals are over-represented in it overall.

Columns and labels:
Experiment in all cases: glycan array binding signal (z-score within array); higher = stronger binding
Details in all cases: glycan notation: IUPAC condensed, linker removed
[1] = molecular target: Fuc(a1-2)Gal(b1-3)GalNAc(b1-3)Gal(a1-4)Gal(b1-4)Glc
Summary of the method: (§1)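 Negative Z-scores can be read as non-binding. The Z-score is calculated within each array and then averaged across arrays of one protein sequence at different concentrations or buffers and across linkers. Arrays, 3228 in all, were curated from the Consortium for Functional Glycomics database and kept only where the protein sequence was available.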

[2] = molecular target: Fuc(a1-2)Gal(b1-3)GalNAc(b1-4)[Neu5Ac(a2-3)]Gal(b1-4)Glc
Summary of the method: as §1

[3] = molecular target: Fuc(a1-2)Gal(b1-4)[Fuc(a1-3)]GalNAc(b1-3)Gal(b1-4)[Fuc(a1-3)]GlcNAc
Summary of the method: as §1

[4] = molecular target: Fuc(a1-2)Gal(b1-4)[Fuc(a1-3)]GalNAc(b1-3)Gal(b1-4)[Fuc(a1-3)]GlcNAc(b1-3)Gal(b1-4)[Fuc(a1-3)]GalNAc
Summary of the method: as §1

[5] = molecular target: Fuc(a1-2)Gal(b1-4)[Fuc(a1-3)]GlcNAc
Summary of the method: as §1

[6] = molecular target: Fuc(a1-2)[Gal(a1-3)]Gal(b1-4)Glc
Summary of the method: as §1

[7] = molecular target: Fuc(a1-3)[Gal(b1-4)]GlcNAc(b1-4)Gal(b1-4)[Fuc(a1-3)]GlcNAc(b1-4)Gal(b1-4)[Fuc(a1-3)]GlcNAc
Summary of the method: as §1

[8] = molecular target: Gal(b1-3)GalNAc(b1-4)Gal(b1-4)Glc
Summary of the method: as §1

[9] = molecular target: Gal(b1-3)GalNAc(b1-4)[Neu5Ac(a2-3)]Gal(b1-4)Glc
Summary of the method: as §1

Gal4S(b1-4)GlcNAc = molecular target: Gal4S(b1-4)GlcNAc
Summary of the method: as §1

Gal6S(b1-4)GlcNAc = molecular target: Gal6S(b1-4)GlcNAc
Summary of the method: as §1

GlcA(b1-6)Gal = molecular target: GlcA(b1-6)Gal
Summary of the method: as §1

[10] = molecular target: GlcNAc(b1-4)[GlcNAc(b1-6)]GalNAc
Summary of the method: as §1

[11] = molecular target: Man(a1-2)Man(a1-2)Man(a1-3)[Man(a1-2)Man(a1-6)[Man(a1-3)]Man(a1-6)]Man(b1-4)GlcNAc(b1-4)GlcNAc
Summary of the method: as §1

Neu5Ac(a2-3)Gal = molecular target: Neu5Ac(a2-3)Gal
Summary of the method: as §1

[12] = molecular target: Neu5Ac(a2-3)Gal(b1-3)[Fuc(a1-4)]GlcNAc
Summary of the method: as §1

[13] = molecular target: Neu5Ac(a2-3)Gal(b1-4)GlcNAc
Summary of the method: as §1

[14] = molecular target: Neu5Ac(a2-3)Gal6S(b1-4)[Fuc(a1-3)]GlcNAc
Summary of the method: as §1

[15] = molecular target: Fuc(a1-2)Gal(b1-3)[Fuc(a1-4)]GlcNAc
Summary of the method: as §1

Fuc(a1-2)[Gal(a1-3)]Gal = molecular target: Fuc(a1-2)[Gal(a1-3)]Gal
Summary of the method: as §1

[16] = molecular target: Fuc(a1-3)[Gal3S(b1-4)]GlcNAc
Summary of the method: as §1

Gal(a1-4)Gal(b1-4)Gal = molecular target: Gal(a1-4)Gal(b1-4)Gal
Summary of the method: as §1

Gal(a1-4)Gal(b1-4)GalNAc = molecular target: Gal(a1-4)Gal(b1-4)GalNAc
Summary of the method: as §1

Gal(a1-4)GlcNAc = molecular target: Gal(a1-4)GlcNAc
Summary of the method: as §1

[17] = molecular target: Gal(b1-3)GalNAc(b1-3)Gal(b1-4)Glc
Summary of the method: as §1

[18] = molecular target: Gal(b1-4)GalNAc(b1-3)[Fuc(a1-2)]Gal(b1-4)GlcNAc
Summary of the method: as §1

[19] = molecular target: GalNAc(b1-3)Gal(a1-4)Gal(b1-4)GlcNAc
Summary of the method: as §1

[20] = molecular target: GlcNAc(b1-3)[GlcNAc(b1-4)][GlcNAc(b1-6)]GlcNAc
Summary of the method: as §1

[21] = molecular target: GlcNAc(b1-3)[GlcNAc(b1-6)]GlcNAc
Summary of the method: as §1

[22] = molecular target: GlcNAc(b1-4)GlcNAc(b1-4)GlcNAc(b1-4)GlcNAc(b1-4)GlcNAc
Summary of the method: as §1

Man(a1-3)[Man(a1-6)]Man = molecular target: Man(a1-3)[Man(a1-6)]Man
Summary of the method: as §1

[23] = molecular target: Neu5Ac(a2-3)Gal(b1-3)GlcNAc6S
Summary of the method: as §1

[24] = molecular target: Neu5Ac(a2-8)Neu5Ac(a2-8)Neu5Ac(a2-3)[GalNAc(b1-4)]Gal(b1-4)Glc
Summary of the method: as §1

Row | Binder | glycan array binding signal (z-score) [1] | glycan array binding signal (z-score) [2] | glycan array binding signal (z-score) [3] | glycan array binding signal (z-score) [4] | glycan array binding signal (z-score) [5] | glycan array binding signal (z-score) [6] | glycan array binding signal (z-score) [7] | glycan array binding signal (z-score) [8] | glycan array binding signal (z-score) [9] | glycan array binding signal (z-score) (Gal4S(b1-4)GlcNAc) | glycan array binding signal (z-score) (Gal6S(b1-4)GlcNAc) | glycan array binding signal (z-score) (GlcA(b1-6)Gal) | glycan array binding signal (z-score) [10] | glycan array binding signal (z-score) [11] | glycan array binding signal (z-score) (Neu5Ac(a2-3)Gal) | glycan array binding signal (z-score) [12] | glycan array binding signal (z-score) [13] | glycan array binding signal (z-score) [14] | glycan array binding signal (z-score) [15] | glycan array binding signal (z-score) (Fuc(a1-2)[Gal(a1-3)]Gal) | glycan array binding signal (z-score) [16] | glycan array binding signal (z-score) (Gal(a1-4)Gal(b1-4)Gal) | glycan array binding signal (z-score) (Gal(a1-4)Gal(b1-4)GalNAc) | glycan array binding signal (z-score) (Gal(a1-4)GlcNAc) | glycan array binding signal (z-score) [17] | glycan array binding signal (z-score) [18] | glycan array binding signal (z-score) [19] | glycan array binding signal (z-score) [20] | glycan array binding signal (z-score) [21] | glycan array binding signal (z-score) [22] | glycan array binding signal (z-score) (Man(a1-3)[Man(a1-6)]Man) | glycan array binding signal (z-score) [23] | glycan array binding signal (z-score) [24]
1 | DC SIGN CRD (Homo sapiens), Q9NNX6 (protein) QPCPWEWTFFQGNCYFMSNSQRNWHDSITACKEVGAQLVVIKSAEEQNFLQLQSSRSNRFTWMGLSDLNQEGTWQWVDGSPLLPSFKQYWNRGEPNNVGEEDCAEFSGNGWNDDKCNLAKFWICKKSAWSHPQFEK | -0.37 | -0.377 | 5.67 | 3.54 | 4.18 | -0.339 | 5.8 | -0.385 | -0.363 | -0.361 | -0.39 | -0.392 | -0.371 | 2.91 | -0.339 | -0.076 | -0.387 | -0.394 | – | – | – | – | – | – | – | – | – | – | – | – | – | – | –
2 | RNase 1 (Homo sapiens) (protein) KESRAKKFQRQHMDSDSSPSSSSTYCNQMMRRRNMTQGRCKPVNTFVHEPLVDVQNVCFQEKVTCKNGQGNCYKSNSSMHITDCRLTNGSRYPNCAYRTSPKERHIIVACEGSPYVPVHFDASVEDST | 1.93 | – | – | – | – | – | – | – | – | – | – | – | – | -0.153 | – | – | – | – | -0.174 | -0.14 | -0.168 | 7.93 | 8.87 | -0.225 | 0.641 | -0.218 | 0.455 | -0.069 | -0.116 | -0.028 | -0.147 | -0.204 | -0.187
